This assay has as its target Dual specificity protein kinase CLK4 (Homo sapiens) (UniProt Q9HAZ1). Put plainly: Confirmation Assay for Inhibitors of CDC-like Kinase 4 (Kinase-Glo Assay). As to conditions: recombinant Clk4, Kinase-Glo ATP depletion luminescence. How it is done:
NIH Molecular Libraries Probe Production Centers Network [MLPCN] NIH Chemical Genomics Center [NCGC] MLPCN Grant: 1R03MH084827-01 Assay Submitter (PI): Tom Misteli NCGC Assay Overview: Clk4 (Invitrogen, cat# PV3839) was assayed using ATP and the RS repeat peptide (AnaSpec cat # 61722) as substrates. Following the Clk4 reaction, the remaining ATP levels were detected using Promega Kinase-Glo technology wherein the remaining ATP from the kinase reaction is detected using Ultra-Glo luciferase and D-luciferin which generates a bioluminescence signal from the ATP.
NCGC Assay Protocol Summary: Two uL/well of substrate-buffer solution (100 uM RS peptide, 1 uM ATP, 25 mM Tris pH7.5, 10 mM MgCl2, 0.5 mM EGTA, 2.5 mM DTT, 0.01% Triton X-100 final concentration) was dispensed into 1536-well, assay plates (Greiner, solid white medium-binding plates) with Aurora Discovery BioRAPTR Flying Reagent Dispenser (FRD; Beckton-Dickenson). Using a Kalypsys pin tool equipped with a 1536-pin tool, 23 nL of compound solution was transferred to the assay plate. […] Luminescence was detected with the ViewLux plate reader (Perkin Elmer, Waltham, MA) after 5 min incubation using a 5 second exposure time and 2x binning.
For orientation: Kinase-Glo measures the ATP left after a reaction by luminescence.

Results filed as inconclusive are left out. Active and inactive are the calls of the source. Calls follow the shape of the dose curve; as a rule, active = well fitted inhibition curve with a large enough effect; inconclusive = small, poorly fitted or top-dose-only effect; inactive = flat fitted curve, though single readings scatter.

Sequence of Dual specificity protein kinase CLK4 (Homo sapiens) (Q9HAZ1 whole entry, looked up): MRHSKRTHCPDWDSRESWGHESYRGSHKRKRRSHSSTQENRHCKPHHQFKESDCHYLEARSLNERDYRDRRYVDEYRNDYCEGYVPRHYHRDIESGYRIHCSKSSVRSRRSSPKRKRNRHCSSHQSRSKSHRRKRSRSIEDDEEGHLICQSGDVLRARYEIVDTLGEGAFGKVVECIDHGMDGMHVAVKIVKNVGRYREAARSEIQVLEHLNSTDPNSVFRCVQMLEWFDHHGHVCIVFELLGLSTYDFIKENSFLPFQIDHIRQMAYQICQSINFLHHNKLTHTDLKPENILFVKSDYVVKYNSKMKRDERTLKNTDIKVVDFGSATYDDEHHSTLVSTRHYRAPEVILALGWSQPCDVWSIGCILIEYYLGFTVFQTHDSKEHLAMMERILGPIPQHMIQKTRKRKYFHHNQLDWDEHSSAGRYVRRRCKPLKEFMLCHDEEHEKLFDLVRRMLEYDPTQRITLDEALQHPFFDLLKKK

Regarding `COc1ccc2c(c1)[nH]c1c(C)nccc12`, the Potency was 67.1 nM (active).

(Values after PubChem BioAssay AID1970 (National Center for Advancing Translational Sciences (NCATS), 2009).)
